Reference: PubChem BioAssay
Where “and” joins values, the source holds several entries; their conditions need not be identical. Equal values may be shown once.

What follows are compounds tested on XIP peptide (Xip251-270) (assay: small-molecule binders of XIP peptide, primary screen, biochemical, small-molecule microarray, fluorescence 635/667 nm, 0.5 µg/mL protein (AID 1183)). Settings: small-molecule microarray binding, fluorescence 635 nm; higher = more signal.

CO[C@H]1COC(=O)[C@H](C)NC(=O)CC=C[C@@H](C)[C@H](OC)COC(=O)CC=C[C@@H]1C was tested. Which composite z-score did it give?
Its composite z-score is 0.394.

For C=CCN(C(=O)C1N(CCOCCO)C(=O)C2C(C(=O)O)C3C=CC21O3)C(C)(C)C (stereo not given), which composite z-score is on record?
The composite z-score was 0.102 and -0.294.

With O=C(NN=C1C[C@@H](O)[C@@H](O)[C@@H]2[C@@H]3C(=O)N(Cc4ccc5c(c4)OCO5)C(=O)[C@@H]3CC[C@H]12)OCc1ccccc1 as the compound, how does the composite z-score read?
Its composite z-score is 0.222.

Which composite z-score does the source give for CC(C)=CCCC(C)=CCON=C1C[C@@H](O)[C@@H](O)[C@@H]2[C@@H]3C(=O)N([C@@H](C)c4ccccc4)C(=O)[C@@H]3CC[C@H]12 here?
Its composite z-score is 0.105.

For C=CC[C@H](O)c1ccc(OCCO)cc1, which composite z-score is on record?
The composite z-score was -1.28 and -0.655.

With O=c1n(-c2ccccc2)c(=O)n2n1CC[C@@H]1C(=NOC[C@@H](O)COCc3ccco3)[C@H]3O[C@H]3[C@@H](O)[C@@H]12 as the compound, how does the composite z-score read?
The composite z-score was 0.0433 and -0.0465.

Which composite z-score does the source give for COC(=O)C1=C(C)N(Cc2ccccc2)C2=C3C(=O)N(C)C(=O)[C@@H]3[C@@](O)(C(=O)OC)C(=O)N2[C@@H]1c1ccccc1 here?
The composite z-score was 0.0447 and 0.0893.

How did the composite z-score turn out when CC(C)N1CC=CC23O[C@@H]4C=CCCOC(=O)C4[C@H]2C(=O)N(C(C)CO)[C@@H]3C1=O (stereo not given in full) was run?
The composite z-score was 0.716 and -0.58.

How did the composite z-score turn out when C=CCN(Cc1ccccc1)C(=O)C1N(CCCCCCO)C(=O)C2C(C(=O)O)C3C=CC21O3 (stereo not given) was run?
The composite z-score was -0.673 and 0.372.

Which composite z-score does the source give for CC(C)=NOCc1ccc(-c2cn([C@@H]3COC[C@H]3O)nn2)cc1 here?
Its composite z-score is -0.149.

C[C@@H](ON=C1[C@H]2CCn3c(=O)n(-c4ccccc4)c(=O)n3[C@H]2[C@H](O)[C@@H]2O[C@H]12)c1cn([C@H](CO)Cc2ccccc2)nn1 was tested. Which composite z-score did it give?
Its composite z-score is 0.297.

For C=C[C@H](C)[C@@H](O)c1ccc(OCCO)cc1, which composite z-score is on record?
Its composite z-score is 0.112 and 0.861.

Which composite z-score does the source give for CC(C)CON=C1C[C@@H](O)[C@@H](O)[C@@H]2[C@@H]3C(=O)N(c4cccc(Oc5ccccc5)c4)C(=O)[C@@H]3CC[C@H]12 here?
Its composite z-score is 0.741.

How did the composite z-score turn out when CC(CO)N1C(=O)[C@@H]2C3C(=O)OCCC=C[C@H]3OC23C=CCN(Cn2nnc4ccccc42)C(=O)[C@@H]13 (stereo not given in full) was run?
The composite z-score was 0.699 and 0.41.

How did the composite z-score turn out when C=C(C)C(=O)OC[C@@H]1CN2[C@@H](CC[C@@H](C)[C@@H]2c2ccc(Br)cc2)C(=O)O1 was run?
The composite z-score was 0.175.

Which composite z-score does the source give for C[C@@H]1CC[C@@H](C(=O)O)N[C@H]1c1ccc(-c2ccco2)cc1 here?
Its composite z-score is 0.827.

How did the composite z-score turn out when COC(=O)C1=C(C)N(Cc2ccccc2)[C@]23O[C@](C(=O)OC)(C(=O)N2[C@@H]1c1ccccc1)[C@@H](c1ccccc1)[C@@H]3C(=O)c1ccccc1 was run?
The composite z-score was -0.0935 and 0.0333.

With COC(=O)CC=C[C@@H](C)[C@@H](CO)NS(=O)(=O)c1ccc(C)cc1 as the compound, how does the composite z-score read?
Its composite z-score is 0.169 and 0.315.

Which composite z-score does the source give for CO[C@@H]1COC(=O)CC=C[C@H](C)COC(=O)[C@H](C)NC(=O)CC=C[C@H]1C here?
Its composite z-score is 0.195.

Which composite z-score does the source give for C[C@@H](c1ccccc1)N1C(=O)[C@H]2[C@H]3[C@H](O)[C@H](O)CC(=O)[C@@H]3CC[C@H]2C1=O here?
The composite z-score was 0.403.

How did the composite z-score turn out when C=CCN(C(=O)C1N(C(C)(C)CO)C(=O)C2C(C(=O)O)C3C=CC21O3)C(C)(C)C (stereo not given) was run?
The composite z-score was -0.901 and -0.924.

With CCOC(=O)C[C@H]1[C@H](OC(=O)c2ccccc2-c2ccccc2)[C@@H](NC(=O)Cc2ccc(OC)cc2)c2cc(OCCCO)ccc2N1C(=O)c1ccc2ccccc2n1 as the compound, how does the composite z-score read?
The composite z-score was -0.398 and 0.0791.

For C=CCN(CCCCC)C(=O)C1N(c2ccc(CCO)cc2)C(=O)C2C(C(=O)O)C3C=CC21O3 (stereo not given), which composite z-score is on record?
Its composite z-score is 0.668 and 0.706.

How did the composite z-score turn out when COc1ccc(O[C@H]2C=C[C@@H](c3ccccc3)O[C@@H]2COC(=O)CCC(C)=NO[C@H](C)c2cn([C@H](CO)Cc3ccccc3)nn2)cc1 was run?
Its composite z-score is 0.238 and 0.548.

How did the composite z-score turn out when C=CCN(CCCC)C(=O)C1N(c2ccc(CCO)cc2)C(=O)C2C(C(=O)O)C3C=CC21O3 (stereo not given) was run?
Its composite z-score is 0.261 and -0.728.

How did the composite z-score turn out when Cc1ccc(S(=O)(=O)OC[C@@H]2CN3[C@@H](CC[C@@H](C)[C@@H]3c3ccc(Br)cc3)C(=O)O2)cc1 was run?
Its composite z-score is 0.432 and 0.299.

For Cc1ccc(S(=O)(=O)N[C@H]2COC(=O)[C@@H](Cc3ccccc3)NC(=O)[C@@H](C)COC(=O)CC=C[C@@H]2C)cc1, which composite z-score is on record?
Its composite z-score is 0.174 and -0.0928.

With O=C1[C@H]2[C@H]3[C@H](O)[C@H](O)CC(=NOCc4ccccc4)[C@H]3CC[C@H]2C(=O)N1Cc1ccccc1 as the compound, how does the composite z-score read?
The composite z-score was 0.0748.

For CON(C)C(=O)c1nnc2c3ccccc3n(S(=O)(=O)c3ccc(C)cc3)c2n1, which composite z-score is on record?
Its composite z-score is 0.632 and 0.305.

CCOC(=O)NN=C1C[C@@H](O)[C@@H](O)[C@@H]2[C@@H]3C(=O)N(Cc4ccc5c(c4)OCO5)C(=O)[C@@H]3CC[C@@H]12 was tested. Which composite z-score did it give?
The composite z-score was 0.586.

How did the composite z-score turn out when C=CCN(Cc1ccccc1)C(=O)C(c1cccs1)N(C(=O)/C=C\C(=O)O)c1c(Cl)cccc1CO (stereo not given) was run?
The composite z-score was -0.367 and -1.55.

CCCNC(=O)OC[C@H]1O[C@H](CCON=C(C)CCC(=O)OC[C@H]2O[C@H](C#Cc3ccccc3)C=C[C@@H]2Oc2ccc(C)cc2)C=C[C@@H]1Oc1ccc(OC)cc1 was tested. Which composite z-score did it give?
Its composite z-score is -0.439.

How did the composite z-score turn out when CCOC(=O)c1ccc(NC(=O)O[C@H]2[C@H](OC(=O)Nc3ccccc3)[C@H](OC(=O)Nc3ccccc3)[C@@H](OC)O[C@@H]2CO)cc1 was run?
Its composite z-score is 0.844 and 0.901.

With CC(C)C(=O)N[C@@H]1CCCN1C(=O)C=Cc1ccccc1 as the compound, how does the composite z-score read?
The composite z-score was 0.473.

Which composite z-score does the source give for CCOC(=O)[C@H](CC(C)C)NC(=O)CCC1CC(OC(=O)NCc2cccc3ccccc23)CC2(CCCC(COC(=O)NCc3ccccc3)O2)O1 (stereo not given in full) here?
Its composite z-score is 0.374.

Which composite z-score does the source give for C=C[C@H](C)[C@H](O)c1ccc(O)c2ccccc12 here?
Its composite z-score is -0.236 and 0.788.

For C=CCN(C(=O)C1N(CCCCCCO)C(=O)C2C(C(=O)O)C3C=CC21O3)C(C)(C)C (stereo not given), which composite z-score is on record?
Its composite z-score is 0.429 and -1.

COC(=O)[C@H](C)NC(=O)CCC1CC(OC(=O)NCCc2ccc(F)cc2)CC2(CCCC(COC(=O)NCCCN3CCCC3=O)O2)O1 (stereo not given in full) was tested. Which composite z-score did it give?
The composite z-score was 0.683.

For C#CCCCON=C1C[C@@H](O)[C@@H](O)[C@@H]2[C@@H]3C(=O)N(C4CCCCC4)C(=O)[C@@H]3CC[C@H]12, which composite z-score is on record?
Its composite z-score is 0.545.

How did the composite z-score turn out when CO[C@@H]1COC(=O)CC=C[C@H](C)[C@@H](NS(=O)(=O)c2ccc(C)cc2)COC(=O)CC=C[C@@H]1C was run?
The composite z-score was 0.77 and 0.481.
